The results in this text go back to PubChem BioAssay (NCATS).

Several values for one entry are separate records, joined by “and”; a condition that tells them apart may be missing. Identical values can stand only once. Records with an inconclusive call do not appear. Values without a mark were called inactive. Activity calls are given as the source filed them. Calls follow the shape of the dose curve; as a rule, active = well fitted curve in the direction sought with a large enough effect; inconclusive = small, poorly fitted or top-dose-only effect, or another doubt; inactive = no such curve, though single readings can be large; an effect the other way counts as inactive or inconclusive.

The nature of test [1]: Viability qHTS for spleen associated tyrosine kinase inhibitor (SYKi) naive MV4-11 cells (AID 1963823). Also: nearly all actives have a fitted effect of over 40% in size. Also: potency is read from the fitted curve at half-maximal effect. The gist of the method:
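CellTiter-Glo luminescence, 10 min room-temperature incubation, gave viability. Cells: naive MV4-11 (500/well), treated 72 hr at 37 C, 5% CO2.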
(In qHTS, concentration-response curves come from the screen itself.)

A short description of test [2]: Viability qHTS for spleen associated tyrosine kinase inhibitor (SYKi) drug resistant MV4-11 cells (AID 1963824). Also: nearly all actives have a fitted effect of over 35% in size. Also: potency is read from the fitted curve at half-maximal effect. The gist of the method: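 SYK inhibitor-resistant MV4-11 AML cells, 500 per well, added to predispensed compounds and incubated 72 hr at 37 C, 5% CO2. Viability measured by CellTiter-Glo luminescence after 10 min at room temperature.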
A short description of test [3]: Quantitative highthroughput screen to assess conditional lethalithy of NOMO1 cells grown in RPMI1640 with untreated serum (RPMI+s) (AID 1963876). Also: nearly all actives have a fitted effect of over 35% in size. Also: potency is read from the fitted curve at half-maximal effect.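 As to Viability: 100% = DMSO wells and 0% = empty wells without cells.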 Summed up: (§1)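 Each medium arm—HPLM with 10% dialyzed FBS, or RPMI1640 with 5 mM glucose and 10% untreated or dialyzed FBS—was screened against an 11-point, 3-fold compound titration for 48 h at 37 °C, with CellTiter-Glo luminescence as endpoint.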

Test [4] is described as follows: Quantitative highthroughput screen to assess conditional lethalithy of P12 Ichikawa cells grown in Human Plasma-Like Medium with dialyzed fetal bovine serum (HPLM+ds) (AID 1963879). Also: nearly all actives have a fitted effect of over 35% in size. Also: potency is read from the fitted curve at half-maximal effect. As to Viability: series mostly up to about 46 µM. As to conditions: Potency: viability. The gist of the method: as §1
Test [5] is described as follows: Quantitative highthroughput screen to assess conditional lethalithy of P12 Ichikawa cells grown in RPMI1640 with dialyzed fetal bovine serum (RPMI+ds) (AID 1963880). Also: potency is read from the fitted curve at half-maximal effect; nearly all actives have a fitted effect of over 35% in size. As to conditions: Potency: P12-Ichikawa viability. The gist of the method:
as §1

Test [6] can be described thus: Quantitative highthroughput screen to assess conditional lethalithy of P12 Ichikawa cells grown in RPMI1640 with untreated serum (RPMI+s) (AID 1963881). Also: nearly all actives have a fitted effect of over 35% in size. Also: potency is read from the fitted curve at half-maximal effect.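 As to Viability: series mostly up to about 46 µM; 100% = DMSO wells and 0% = empty wells without cells.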 Conditions: Potency: viability. Summed up:
as §1

A short description of test [7]: Quantitative highthroughput screen to assess conditional lethalithy of SEM cells grown in Human Plasma-Like Medium with dialyzed fetal bovine serum (HPLM+ds) (AID 1963882). Also: nearly all actives have a fitted effect of over 35% in size. Also: potency is read from the fitted curve at half-maximal effect. As to Viability: series mostly up to about 46 µM. Summed up:
as §1

A short description of test [8]: Quantitative highthroughput screen to assess conditional lethalithy of SEM cells grown in RPMI1640 with unreated serum (RPMI+s) (AID 1963883). Also: nearly all actives have a fitted effect of over 35% in size. Also: potency is read from the fitted curve at half-maximal effect.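 As to Viability: 100% = DMSO wells and 0% = empty wells without cells.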 Summed up: as §1
Test [9] can be described thus: Quantitative highthroughput screen to assess conditional lethalithy of SEM cells grown in RPMI1640 with dialyzed fetal bovine serum (RPMI+ds) (AID 1963884). Summed up: as §1
Test [10] can be described thus: Cellular viability qHTS for adrenocortical cancer (ACC) cell line SW-13 (AID 1963989). Also: nearly all actives have a fitted effect of over 65% in size. Also: potency is read from the fitted curve at half-maximal effect.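 As to activity (max response): cells grown in serum-free medium with ITS supplement; % is scaled to controls: 0 for no effect and ±100 for the full control effect.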 As to conditions: SW-13 ACC cells viability, CellTiter-Glo, 48 h; activity (max response): active compounds read low. Summed up:
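Viability was read as CellTiter-Glo luminescence after 48 h compound treatment (up to 46 uM final) of SW-13 cells grown serum-free; titration curves were fit with a four-parameter logistic model to give IC50 and efficacy.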

Test [11] can be described thus: Cellular viability qHTS for adrenocortical cancer (ACC) cell line NCI-H295R (AID 1963990). Also: nearly all actives have a fitted effect of over 60% in size. Also: potency is read from the fitted curve at half-maximal effect. The gist of the method:
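CellTiter-Glo ATP luminescence, read 48 h after compound addition, measured viability of NCI-H295R adrenocortical cells grown serum-free with ITS. Final concentrations spanned up to 46 uM. Data normalized to DMSO and doxorubicin, fitted for IC50 and maximal response.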

Test [12] can be described thus: Quantitative highthroughput screen to assess conditional lethalithy of NOMO1 cells grown in Human Plasma-Like Medium with dialyzed fetal bovine serum (HPLM+ds) (AID 1963878). Summed up: as §1

For the compound `CCOc1cc(N2CCC(O)CC2)ccc1Nc1ncc2c(n1)N(C)c1ccccc1C(=O)N2C`, the Potency was 1.86 µM (active) in test [1]; 1.03 µM (active) in [2]; 0.332 µM (active) in test [3]; 2.09 µM (active) in test [4]; 3.32 µM (active) in [5]; 2.35 µM (active) in test [6]. Moreover, the Potency in [7] is 20.9 µM (active); in [8], 16.6 µM (active); in test [9], 16.6 µM (active); in [10], 15.8 µM (active); in [11] it was 10 µM (active).

In the case of `CN1CCC(=C2c3ccccc3CCc3sccc32)CC1`, the Potency in test [1] is 14.8 µM (active); in [2], 18.6 µM (active). Besides, the Potency entry in test [3], in test [4], in test [6] and in [8] was “inactive” throughout.

With `CC(=O)OCCN1C(=O)c2c(C)nc3ccc(S(=O)(=O)N4CCOCC4)cc3c2C1=O`, the Potency entry in test [1], in test [2], in test [7], in [8] and in [11] was “inactive” each time. Further, the values for the Potency in test [3], in [4] and in test [5] were 0.264 µM (active), 2.64 µM (active) and 3.32 µM (active), respectively. For the same compound, the activity (max response) in [10] is -3.53%.

Turning to `CCC(=O)O[C@]1(C(=O)SCF)[C@H](C)C[C@H]2[C@@H]3C[C@H](F)C4=CC(=O)C=C[C@]4(C)[C@@]3(F)[C@@H](O)C[C@@]21C`, the Potency was 3.3 nM (active) and 8.3 nM (active) in test [1]; 1.18 µM (active) in test [2]. The Potency entry in test [3], in [12] and in [11] was “inactive” in each case. The activity (max response) in test [10] is 0.482% and -2.88%.

Turning to `CN[C@H]1CCc2cc(OC)c(OC)c(OC)c2-c2ccc(OC)c(=O)cc21`, the Potency in test [1] is 0.0934 µM (active); in test [2] it was 0.0934 µM (active); in test [3] it was 0.0093 µM (active); in [4], 0.0118 µM (active); in [5], 0.0105 µM (active); in test [6], 0.0105 µM (active). Besides, the Potency in test [7] was 0.0066 µM (active); in test [8] it was 0.0083 µM (active); in [9], 0.0074 µM (active); in [10] it was 0.1 µM (active); in test [11] it was 0.0891 µM (active).
